Test results as given in PubChem BioAssay.
Activity calls are given as the source filed them. Unless noted, no rule for the calls is given here.

Legend:
[1] = system: XIP peptide (Xip251-270) binding; experiment: XIP fragment 251-270 binding compounds – biochemical, small-molecule microarray, fluorescence 635/667 nm, 0.1 µg/mL protein, primary screen (AID 1182); conditions: fluorescent protein binding, 635 nm, higher = more signal, called active from +8 up or from −8 down
[2] = system: XIP peptide (Xip251-270); experiment: compounds binding XIP fragment 251-270 – biochemical, small-molecule microarray, fluorescence 635/667 nm, 0.5 µg/mL protein, primary screen (AID 1183); conditions: fluorescence 635 nm, higher = more signal
[3] = blood-stage malaria parasite viability loss – strain 3D7, DAPI fluorescence, 100 nL, primary screen (AID 1184);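 also: parasites grown inside human red blood cells in medium with human serum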; conditions: P. falciparum 3D7 growth, 3 d, higher = more signal
[4] = target: Homeobox protein Hox-A13 (Mus musculus) (UniProt Q62424); experiment: disruptors of Hoxa13 oligonucleotide interaction – biochemical, fluorescence polarization, labeled oligonucleotide, primary screen (AID 1185); conditions: Hoxa13:DNA binding, 15 min, higher = more signal, called active from +8 up or from −8 down
[5] = blockers of DNA damage checkpoint Chk1 activation – imaging, HeLa, hydroxyurea, phospho-Chk1 antibody, percent positive cells, primary screen (AID 1186); conditions: hydroxyurea-induced phospho-Chk1 immunofluorescence imaging, higher = more signal
[6] = blockers of DNA damage checkpoint Chk1 activation – imaging, HeLa, hydroxyurea, phospho-Chk1 nuclear intensity, primary screen (AID 1187); conditions: hydroxyurea-induced phospho-Chk1 immunofluorescence imaging, higher = more signal

Chain of Homeobox protein Hox-A13 (Mus musculus) (Q62424 whole entry, looked up): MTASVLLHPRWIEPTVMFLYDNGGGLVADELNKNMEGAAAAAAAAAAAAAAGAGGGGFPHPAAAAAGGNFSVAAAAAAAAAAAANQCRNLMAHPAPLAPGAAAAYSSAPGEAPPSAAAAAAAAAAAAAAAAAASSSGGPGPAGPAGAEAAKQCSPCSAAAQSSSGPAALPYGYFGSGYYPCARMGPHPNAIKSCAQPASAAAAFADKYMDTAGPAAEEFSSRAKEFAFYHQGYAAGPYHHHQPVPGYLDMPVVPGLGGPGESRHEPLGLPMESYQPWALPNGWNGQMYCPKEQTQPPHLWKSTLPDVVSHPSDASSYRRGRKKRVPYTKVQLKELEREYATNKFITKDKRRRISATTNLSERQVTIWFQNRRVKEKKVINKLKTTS

SMILES	composite z-score [1]	composite z-score [2]	z-score [3]	z-score [4]	z-score [5]	z-score [6]
C=CC[C@@]12N=C(c3ccc(OCCCO)cc3)O[C@@H]1c1ccccc1CN(Cc1ccccc1)C2=O	1.54 (inactive)	0.78	-2.61	-1.94 (inactive)	-0.367 (inactive)	0.0207 (inactive)
CO[C@H]1O[C@H](CO)[C@@H](OC(=O)Nc2ccccc2)[C@H](OC(=O)Nc2ccc3c(c2)OCO3)[C@@H]1OC(=O)Nc1ccc2c(c1)OCO2	2.23 (inactive)	0.863	-1.9	-9.6 (active)	0.149 (inactive)	0.121 (inactive)
C=C[C@H](OC)[C@@H](OC(=O)Nc1ccc(SC)cc1)c1ccc(OC)c(O)c1	0.241 (inactive)	0.0001	-0.549	-2.82 (inactive)	-0.439 (inactive)	0.136 (inactive)
NC(=O)[C@H]1[C@@H]2C(=O)O[C@@H](c3ccccc3)[C@@H](c3ccccc3)N2[C@@H](c2ccc(O)cc2)[C@]12C(=O)Nc1ccc(C#CCCO)cc12	-0.0876 (inactive)	-0.413	-0.629	-5.7 (inactive)	-0.0158 (inactive)	-0.651 (inactive)
CCOC(=O)C1=C[C@@H](c2ccccc2)N(S(=O)(=O)c2ccc(C)cc2)[C@H]1c1ccc(F)cc1	0.346 (inactive)	0.382	-2.17	-0.178 (inactive)	0.0332 (inactive)	-0.293 (inactive)
CCCC[C@@H]1C[C@H]1[C@@H](NC(=O)c1ccccc1)c1ccccc1C(F)(F)F	0.715 (inactive)	0.193	-1.19	2.99 (inactive)	0.726 (inactive)	0.542 (inactive)
COc1ccc([Si](C)(C)[C@H]2[C@H](CC(=O)N3Cc4ccccc4C[C@H]3CO)O[C@@]3(C(=O)N(Cc4cccc(N5CCOC5=O)c4)c4ccccc43)[C@@H]2C)cc1	0.873 (inactive)	0.625	-1.55	-3.02 (inactive)	-0.958 (inactive)	-0.191 (inactive)
COc1ccc(C(O)C2C=CC3C(=O)N(C)C(=O)C3N2N2CCCCC2)cc1OCc1ccccc1 (centres undefined)	-0.001 (inactive)	0.582	-0.303	-4.76 (inactive)	0.245 (inactive)	-0.0779 (inactive)
O=C1C2C=CC(C(O)c3ccccc3)N(n3cnnc3)C2C(=O)N1Cc1ccccc1 (centres undefined)	-0.377 (inactive)	-0.179	0.454	-2.02 (inactive)	-1.25 (inactive)	-1.21 (inactive)
COCCOC(=O)N1C(=O)[C@@]2(c3cc(C#CCC(C(=O)OC)C(=O)OC)ccc31)[C@H](c1ccccc1OCCO)N1[C@H](c3ccccc3)[C@H](c3ccccc3)OC(=O)[C@H]1[C@@H]2C(=O)N1CCCCCCC1	0.856 (inactive)	0.597	-1.97	2.94 (inactive)	-0.304 (inactive)	-0.309 (inactive)
CC(C)[Si](OCCCNS(=O)(=O)c1ccc(Br)cc1)(C(C)C)C(C)C	-0.0972 (inactive)	0.195	-1.12	-0.361 (inactive)	-0.672 (inactive)	-1.01 (inactive)
Cc1ccc(S[C@]2(C(=O)NC(C)C)CC(=O)N(Cc3cc(C(F)(F)F)cc(C(F)(F)F)c3)[C@@H]2c2ccc(CO)cc2I)cc1	0.351 (inactive)	0.667	0.201	-2.81 (inactive)	0.392 (inactive)	0.52 (inactive)
CCOC(=O)C[C@H]1[C@H](OC(=O)c2ccccc2-c2ccccc2)[C@@H](NC(=O)c2ccc(-c3ccccc3)cc2)c2cc(OCCCO)ccc2N1C(=O)Cc1ccc(OC)cc1	0.617 (inactive)	0.222	0.561	-2.32 (inactive)	0.663 (inactive)	0.241 (inactive)
COc1cc2c(cc1OC)CN(C(=O)[C@H]1[C@@H]3C(=O)O[C@@H](c4ccccc4)[C@@H](c4ccccc4)N3[C@@H](c3ccc(O)cc3)[C@]13C(=O)Nc1ccc(C#CC4(O)CCCCCC4)cc13)CC2	3.38 (inactive)	0.838	-1.51	-1.42 (inactive)	-0.0159 (inactive)	0.0808 (inactive)
C[N+](C)(C)CCCCNC(=O)[C@H]1C[C@H]2C(=O)NCC(=O)N2[C@H]1c1cccc(OCCO)c1	1.88 (inactive)	0.839	0.312	-2.52 (inactive)	0.0452 (inactive)	-0.0729 (inactive)
CCCCCCc1nc(-c2cc(C)c(OC)c(C)c2)cc2c1[Si](C(C)C)(C(C)C)O[C@H]2c1ccccc1	-0.408 (inactive)	-0.461	-0.753	-1.91 (inactive)	0.0883 (inactive)	-0.242 (inactive)
CC[C@H]1C2=C3C(CC[C@H]4C(OC)OC[C@](C)([C@@H]34)N(C(=O)OC(C)(C)C)C2)C(CO)C1CO (some centres undefined)	0.442 (inactive)	0.701	-0.62	-4.74 (inactive)	-1.37 (inactive)	-1.18 (inactive)

SMILES	composite z-score [1]	composite z-score [2]	z-score [3]	z-score [4]	z-score [5]	z-score [6]
CCCCO[C@H]1C[C@H]2C(Br)=C[C@@]1(CO)C(=O)[C@]21CO1	-0.631 (inactive)	-0.329	0.0951	-0.0157 (inactive)	-0.407 (inactive)	-0.291 (inactive)
Cc1ccc(S[C@]2(C(=O)O)CC(=O)N(Cc3ccccc3)[C@@H]2c2ccc(CO)cc2)cc1	-0.242 (inactive)	-0.655	-0.254	-2.96 (inactive)	-0.947 (inactive)	-1.23 (inactive)
O=C(CS)NCCCCCNC(=O)[C@H]1C[C@H]2C(=O)N[C@@H](Cc3ccccc3)C(=O)N2[C@H]1c1ccc(O)cc1	0.818 (inactive)	-0.072	-0.0713	-2.65 (inactive)	-0.319 (inactive)	0.637 (inactive)
Cc1ccc([C@@H]2CC=C(C(=O)O)[C@H](c3ccccc3)N2S(=O)(=O)c2ccc(C)cc2)cc1	1.71 (inactive)	0.909	-0.745	-7.09 (inactive)	-0.489 (inactive)	-0.824 (inactive)
CCCC[C@@H]1C[C@H]1[C@@H](NC(=O)c1cccs1)c1ccc(Cl)cc1	0.0874 (inactive)	-0.0771	-0.911	-0.736 (inactive)	-0.207 (inactive)	0.205 (inactive)
O=C/C=C/c1ccccc1Cl	0.0944 (inactive)	-0.264	0.316	-0.26 (inactive)	0.152 (inactive)	0.0674 (inactive)
C=C(/C(=C/C[C@@H](OC(=O)c1ccncc1)c1ccc(CO)o1)c1cnc2ccccc2c1)C(C)C	1.11 (inactive)	0.766	-0.599	-4.89 (inactive)	-0.33 (inactive)	-0.232 (inactive)
COc1ccc(C(=O)Nc2ccc(CN3C(=O)[C@]4(O[C@H](CCn5cc(CCO)nn5)[C@@H]([Si](C)(C)c5ccc(OC)cc5)[C@@H]4C)c4ccccc43)cc2)cc1	-0.154 (inactive)	0.621	-2.78	-3.55 (inactive)	0.188 (inactive)	0.686 (inactive)
C[C@H]1C2[C@H](Cc3ccccc3)NC(=O)[C@]23C(=O)N[C@H](Cc2ccccc2)C(=O)N[C@@H](Cc2ccccc2)C(=O)NC/C=C\C/C=C/C3[C@@H]2O[C@]12C (some centres undefined)	-0.157 (inactive)	-0.564	-0.873	-7.06 (inactive)	0.531 (inactive)	0.375 (inactive)
CC(C)N1CC=CC23O[C@@H]4/C=C\CCCOC(=O)C4[C@H]2C(=O)N(CCO)[C@@H]3C1=O (some centres undefined)	1.85 (inactive)	0.122	-0.348	-5.41 (inactive)	-1.32 (inactive)	-0.544 (inactive)
COc1ccc(NN2C(C(O)c3cc(OC)c(OC)c(OC)c3)C=CC3C(=O)N(C4CCCCC4)C(=O)C32)cc1 (centres undefined)	-0.0682 (inactive)	0.758	-1.11	-4.58 (inactive)	0.071 (inactive)	-0.378 (inactive)
C=CCNC(=O)[C@H]1[C@@H]2C(=O)O[C@@H](c3ccccc3)[C@@H](c3ccccc3)N2[C@@H](c2ccc(O)cc2)[C@]12C(=O)Nc1ccc(C#CCNC(N)=O)cc12	0.342 (inactive)	0.0866	-0.491	-2.56 (inactive)	0.191 (inactive)	0.424 (inactive)
Cc1ccc(S[C@]2(C(=O)O)CC(=O)N(Cc3cc(C(F)(F)F)cc(C(F)(F)F)c3)[C@@H]2c2ccc(CO)cc2I)cc1	-0.313 (inactive)	0.761	-0.48	-2.32 (inactive)	0.407 (inactive)	1.08 (inactive)
COc1cc2c(cc1OC)CN(C(=O)[C@@H]1[C@H]3C(=O)O[C@H](c4ccccc4)[C@H](c4ccccc4)N3[C@H](c3ccccc3OCCO)[C@@]13C(=O)Nc1ccccc13)CC2	1.79 (inactive)	0.829	-2.18	0.829 (inactive)	0.306 (inactive)	0.876 (inactive)
C=CCN1C(=O)[C@]2(O[C@H](CCn3cc(CCO)nn3)[C@@H]([Si](C)(C)c3ccc(OC)cc3)[C@@H]2C)c2cc(NC(=O)c3ccc(OC)cc3)ccc21	1.02 (inactive)	0.18	-2.84	-4.21 (inactive)	-0.798 (inactive)	-0.823 (inactive)
COC(=O)C1=CC(c2ccc(CO)cc2)=CC(c2cccs2)N(Cc2cccc(OC(F)(F)F)c2)C=C1C(=O)OC (centres undefined)	2.19 (inactive)	0.79	-1.91	-8.1 (active)	0.311 (inactive)	0.206 (inactive)
[N-]=[N+]=NCc1ccccc1C[C@@]1(C(=O)N2CCOCC2)N=C(c2ccc(OCCCO)cc2)O[C@@H]1c1ccccc1N=[N+]=[N-]	1.4 (inactive)	0.711	-1.98	-0.217 (inactive)	-0.269 (inactive)	0.0427 (inactive)
